Experimental data as given in ChEMBL document CHEMBL4296182, “CO-ADD screening of NIH NCI Diversity Set V”.
For part of these data: Results with a measured potency or affinity are listed apart.

Experiments:
Staphylococcus aureus = assay: Antibacterial activity against Staphylococcus aureus MRSA ATCC 43300 (CO-ADD:GP_020); MIC in CAMBH media using NBS plates, by Resazurin F(560/590); type: functional; conditions: Concentration 20 uM, ASSAY_TEST Inhibition of Bacterial Growth, detection method Resazurin, Fluorescence (ex560/em590), MEDIA CAMHB, plate type 384well, CORNING #3640, time 18 hr
Acinetobacter baumannii = assay: Antibacterial activity against Acinetobacter baumannii ATCC 19606 (CO-ADD:GN_034); MIC in CAMBH media using NBS plates, by Resazurin F(560/590); type: functional; conditions: Concentration 20 uM, ASSAY_TEST Inhibition of Bacterial Growth, detection method Resazurin, Fluorescence (ex560/em590), MEDIA CAMHB, plate type 384well, CORNING #3640, time 18 hr
Escherichia coli = assay: Antibacterial activity against Escherichia coli ATCC 25922 (CO-ADD:GN_001); MIC in CAMBH media using NBS plates, by Resazurin F(560/590); type: functional; conditions: Concentration 20 uM, ASSAY_TEST Inhibition of Bacterial Growth, detection method Resazurin, Fluorescence (ex560/em590), MEDIA CAMHB, plate type 384well, CORNING #3640, time 18 hr
Klebsiella pneumoniae = conditions: Concentration 20 uM; ASSAY_TEST Inhibition of Bacterial Growth; detection method Absorption (OD600); MEDIA CAMHB; plate type 384well; NBS; CORNING #3640; time 18 hr
Candida albicans = conditions: 20 µM
Cryptococcus neoformans = conditions: Concentration 20 uM; ASSAY_TEST Inhibition of Fungal Growth; detection method Resazurin; Absorption (OD600-OD570); plate type 384well; NBS; CORNING #3640

SMILES	Inhibition (Staphylococcus aureus)	Inhibition (Acinetobacter baumannii)	Inhibition (Escherichia coli)	Inhibition (Klebsiella pneumoniae)	Inhibition (Candida albicans)	Inhibition (Cryptococcus neoformans)
NS(=O)(=O)c1ccc(NC(=S)NC(=O)c2ccco2)cc1	17.92%	4.84%	10.07%	4.06%	1.47%	-12.16%
COc1cc2c(c3c1c(=O)c1cccc(F)c1n3C)C=CC(C)(C)O2	18.94%	5.21%	5.53%	10.26%	1.02%	-11.93%
O=S(=O)(O)c1ccc2c(c1)C(C(Cl)(Cl)Cl)OC(C(Cl)(Cl)Cl)O2 (centres undefined)	10.71%	-8.34%	18.82%	1.9%	-0.48%	-7.32%
Cc1c(CCO)c(=O)n2n1CCCC2	-14.7%	-6.34%	-10.48%	7.18%	-0.03%	3.75%
C=CCNC(S)=Nc1c(N)n(C)c(=O)n(C)c1=O	11.89%	5.83%	-15.58%	18.14%	8.36%	18.71%
CN1N=C(N)c2cn(C3OC(COP(=O)(O)O)C(O)C3O)c3ncnc1c23 (centres undefined)	8.75%	8.14%	-1.62%	4.46%	-1.48%	-0.7%
CCN(CC)c1ccc(/C=C/c2cc(-c3ccccc3)c3ccccc3n2)cc1	16.67%	5.92%	4.61%	11.78%	4.35%	-9.69%
O=[N+]([O-])c1ccc2c3ccccc3[s+]([O-])c2c1 (centres undefined)	5.76%	5.87%	8.3%	9.17%	6.79%	-11.15%
CN(C)C(=O)OCC1COc2ccccc2O1 (centres undefined)	14.89%	-13.85%	7.79%	12.42%	-0.21%	-9.62%
Cc1ccc2c(c1)C(=C(C#N)C#N)CCN2	5.58%	12.47%	3.17%	22.07%	3.21%	-7.98%
COC(=O)Cc1[nH]c(O)nc1C(=O)OC	5.51%	-8.26%	3.06%	20.66%	-0.45%	-7.96%
CCOC(CNCc1cc(C)c2[nH]c3ccccc3c2c1C)OCC	11.65%	-1.22%	3.76%	8.4%	1.3%	-11.65%
Nc1cc(N)nc(CS)n1	9.52%	-5.46%	6.53%	20.9%	-2.73%	-6.05%
Cc1cccc(C(O)C(O)c2cccc(C)n2)n1 (centres undefined)	7.22%	-14.61%	8.35%	7.91%	0.07%	-7.77%
NC(=O)Nc1n[nH]c(-c2ccccc2)n1	-5.91%	-11.11%	-7.81%	2.72%	1.88%	1.04%
Cc1[nH]c(=O)n(C(C)C)c(=O)c1Br	12.85%	-11.08%	12.66%	5.3%	0.37%	-6.73%
S=C(SCc1cc(Cl)cc2c1OCOC2)N1CCSCC1	8.1%	-7.54%	10.68%	22.79%	13.5%	0.8%
NNC(=O)CNC(=O)Nc1nnc(S)s1	1.09%	15.79%	-4.75%	16.78%	2.5%	-8.13%
O=C(Nc1ccc(Oc2ccc(NC(=O)Nc3ccc([N+](=O)[O-])cc3)cc2)cc1)Nc1ccc([N+](=O)[O-])cc1	16.59%	-20.31%	13.56%	15.1%	1.13%	-4.65%
Cc1cccc(C)c1NC(=O)Nc1ccc(S(N)(=O)=O)cc1	-3.68%	5.47%	8.39%	5.63%	0.87%	-12.09%
CCOC(=O)C1=C(N)N=C(N)C1=Nc1ccc(OC)cc1	10.45%	-11.35%	6.73%	4.94%	-1.95%	-7.84%
O=C(CC1C=Cc2ccccc2N1C(=O)c1ccccc1)c1ccccc1 (centres undefined)	3.75%	6.29%	9.32%	9.71%	2.1%	-5.82%
N=C(NOC(=O)c1ccccc1)C(Cc1ccccc1)C(=O)NOC(=O)c1ccccc1 (centres undefined)	11.08%	-11.45%	18.34%	10.4%	7.02%	-11.11%
c1ccc(-c2ccc3c(c2)NCCN3)cc1	0.03%	-10.39%	5.22%	8.37%	-1.02%	1.51%
CN(C)c1nc(Cl)nc2c1nc(Cl)n2C1CCCCO1 (centres undefined)	8.01%	-7.69%	0.28%	5.28%	1.95%	-3.53%

SMILES	Inhibition (Staphylococcus aureus)	Inhibition (Acinetobacter baumannii)	Inhibition (Escherichia coli)	Inhibition (Klebsiella pneumoniae)	Inhibition (Candida albicans)	Inhibition (Cryptococcus neoformans)
COc1cccc(-c2nnc(N)o2)c1	11.58%	-10.93%	4.71%	8.97%	1.68%	-2.41%
Cc1n[nH]c2nc(N)nn2c1=O	-4.36%	-0.91%	10.78%	-2.02%	-3.85%	-10.19%
C=CCOC(=O)/C=C\C(=O)NC(N)=O	5.08%	-11.84%	0.88%	29.86%	7.76%	0.75%
O=C(Cn1nnc(N2CCCCC2)n1)N/N=C/c1ccccc1O	17.81%	3.41%	7.77%	2.1%	-0.19%	-9.12%
CC1CCC(C(C)C)C(NC(=O)c2ccncc2)C1 (centres undefined)	7.04%	-17.65%	6.28%	10.65%	-0.85%	-11.13%
CN(C)N1C(=O)c2c(Cl)c(Cl)c(Cl)c(Cl)c2C1=O	2.83%	0.5%	6.02%	6.84%	1.54%	46.33%
Cc1ccn2c(C(C)O)nnc2c1 (centres undefined)	16.33%	-15.76%	12.13%	2.31%	-1.79%	-15.94%
O=C(NC(=S)Nc1cccc2c(O)cccc12)c1cccc(Br)c1	25.64%	-2.51%	14.87%	10.97%	12.3%	-5.01%
Nc1cc2c3c(cccc3c1)C(=O)N(CCN1CCCC1)C2=O	23.19%	9.76%	2.48%	19.29%	-1.62%	-3.61%
CCOC(=O)c1c(N=C(S)NC)sc2c1CCCC2	-2.15%	0.51%	7.45%	1.7%	6.72%	-11.99%
Cn1cnc([N+](=O)[O-])c1Sc1n[nH]c(N)n1	6.38%	14.39%	-1%	1.75%	-0.83%	-4.45%
Cc1nc(SCC(=O)O)n[nH]1 [TIAZOTIC ACID]	14.48%	-8.95%	7.99%	14.92%	2.04%	-0.18%
Nc1nc2c[nH]c(N)nc-2n1	-4.21%	2.13%	5.84%	7.49%	3.2%	-2.1%
O=C(NCc1ccco1)Nc1ccc([N+](=O)[O-])cc1	14.72%	3.43%	4.45%	18.95%	5.76%	-12.12%
O=C(Nc1ccc2ncccc2c1)Nc1ccc2ncccc2c1	9.01%	-26.89%	13.25%	9.25%	0.58%	-19.53%
O=C1c2cccc3cc([N+](=O)[O-])cc(c23)C(=O)N1CCN1CCCC1 [PINAFIDE]	-1.04%	10.65%	-8.19%	5.33%	0.21%	-7.33%
C=CCNC(=O)C1COc2ccccc2O1 (centres undefined)	-8.47%	-14.67%	0.51%	7.35%	1.99%	-7.01%
CCN(CC)CCN1c2ccccc2Sc2ccc3ccccc3c21	2.63%	-0.08%	11.87%	8.87%	0.24%	-5.58%
Cc1cc(O)c2c(O)[nH]nc2n1	14.32%	-13.07%	7.82%	1.49%	-3.37%	-5%
CCOC(=O)c1nc(SC)n(C)c1C(=O)OCC	10.21%	-12.95%	18.32%	2.22%	0.39%	-13.08%
CC12CCC(C(NC(=S)NN)C1=O)C2(C)C (centres undefined)	2.53%	-10.15%	7.86%	9.19%	1.53%	-9.53%
C[C@@]1(c2ccccc2)O[C@@H]2C[C@H]3[C@@H]4CCC5=CC(=O)C=C[C@]5(C)[C@@]4(F)[C@@H](O)C[C@]3(C)[C@]2(C(=O)CO)O1 [AMCINAFIDE]	5.72%	-8.64%	8.97%	3.86%	4.92%	-9.65%
CC(C)(C)NC(=O)c1ccc(C(=O)NC(C)(C)C)cc1	-9.07%	-9.96%	2.15%	15.3%	8.15%	-7.37%
c1ccc(-c2nc3ccccc3s2)nc1	11.77%	-14.54%	6.85%	18.93%	0.91%	-15.52%
